# Screens: PubChem, National Center for Advancing Translational Sciences (NCATS)
# Compounds with a hit are over-represented: about 12% of the library has one in this group of screens.
# JMJD2A Tudor = qHTS Assay for Inhibitors of JMJD2A-Tudor Domain | Lysine-specific demethylase 4A (Homo sapiens), O75164 | Potency, µM (highest dose often 114 µM), for the others: at the highest dose activity change, negative = inhibition, usual class: inhibitors | AlphaScreen JMJD2A-Tudor / H3K4me3 peptide binding | actives 4.4% (n = 390,000); further: on the % scale 0 is the no-effect control and ±100 the full control effect; nearly all actives have a fitted effect of over 50% in size
# G9a block = qHTS Assay for Inhibitors of Histone Lysine Methyltransferase G9a. Histone-lysine N-methyltransferase EHMT2 (Homo sapiens), Q96KQ7. AID 504332, 2011. Potency, µM (top dose mostly 102 µM), inactives show at the top dose activity, negative = inhibition, most hits filed as inhibitors. actives 8.8% (n = 350,000). G9a H3K9 monomethylation, AlphaScreen, 2 h; further: on the % scale 0 is the no-effect control and ±100 the full control effect; nearly all actives have a fitted effect of over 75% in size
#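 Methyltransferase reactions run at room temperature for 2 h (20 nM enzyme, 500 nM biotin-H3K9 peptide, 20 uM SAM) after a 15 min compound preincubation; product detected by AlphaScreen beads and anti-H3K9me1 antibody.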
# BAZ2B inh = qHTS Assay for Inhibitors of BAZ2B. Potency, µM (highest dose often 114 µM), for inactives: at the top dose activity change, negative = inhibition, hits mostly inhibitors. Bromodomain adjacent to zinc finger domain protein 2B (Homo sapiens), Q9UIF8. actives 4.4% (n = 360,000). AlphaScreen BAZ2B-H3K14Ac peptide displacement; further: on the % scale 0 is the no-effect control and ±100 the full control effect; nearly all actives have a fitted effect of over 60% in size
#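 BAZ2B 50 nM plus b-H3(5-23)K14Ac 50 nM, PBS pH 7.4/0.01% Tween-20, 30 min RT; compound added (max 110 uM), 30 min RT; streptavidin donor/Ni-chelate acceptor beads 10 ug/mL final, 20 min dark; AlphaScreen read.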
# Sfp inh = qHTS Assay for Inhibitors of Bacillus subtilis Sfp phosphopantetheinyl transferase (PPTase) | 4'-phosphopantetheinyl transferase ffp (Bacillus subtilis), Q9F4F7 | actives 3.5% (n = 310,000) | Potency, µM, inactives show largest response in the series, negative = inhibition, hits mostly inhibitors | Biochemical Sfp PPTase activity, qHTS | AID 1490, 2009;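 further: the enzyme is Sfp with the accession as filed and its product quenches rhodamine fluorescence; 0% = enzyme reaction without inhibitor and -100% = no enzyme wells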
#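 With Hepes-Na pH 7.6 buffer containing 10 mM MgCl2, Sfp (15 nM) modified BHQ-2-YbbR (12.5 uM) using rhodamine-CoA (5 uM). Two reads 30 minutes apart at 525/598 nm yielded each well's rate.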
# PLK1 PBD inh = qHTS for Inhibitors of PLK1-PDB (polo-like kinase 1 - polo-box domain): Primary Screen. Plk1 PBD binding of FITC phosphopeptide, fluorescence polarization. Serine/threonine-protein kinase PLK1 (Homo sapiens), P53350. Potency, µM, for inactives: max response, negative = inhibition, actives largely listed as inhibitors. actives 2.8% (n = 360,000); further: series mostly up to about 57 µM; on the % scale 0 is the no-effect control and ±100 the full control effect; nearly all actives have a fitted effect of over 65% in size
# Target sequence (P53350 whole entry, looked up, the tested form may be a part): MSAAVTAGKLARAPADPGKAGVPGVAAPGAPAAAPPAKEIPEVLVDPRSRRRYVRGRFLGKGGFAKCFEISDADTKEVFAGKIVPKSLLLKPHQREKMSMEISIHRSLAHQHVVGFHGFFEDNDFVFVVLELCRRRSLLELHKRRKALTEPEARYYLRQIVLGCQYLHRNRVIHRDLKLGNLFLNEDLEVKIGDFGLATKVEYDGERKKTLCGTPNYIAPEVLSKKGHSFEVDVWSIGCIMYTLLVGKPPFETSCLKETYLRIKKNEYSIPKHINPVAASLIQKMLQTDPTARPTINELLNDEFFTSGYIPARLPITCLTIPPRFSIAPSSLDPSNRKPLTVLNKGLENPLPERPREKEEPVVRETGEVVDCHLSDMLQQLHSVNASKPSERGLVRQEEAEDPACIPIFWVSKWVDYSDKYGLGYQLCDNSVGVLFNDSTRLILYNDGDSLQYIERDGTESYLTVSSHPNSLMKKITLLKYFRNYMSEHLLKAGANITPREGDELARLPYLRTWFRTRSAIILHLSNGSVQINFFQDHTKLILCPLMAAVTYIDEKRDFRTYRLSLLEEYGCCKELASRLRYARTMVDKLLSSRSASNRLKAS
# HP1b binding inh = HTS for Inhibitors of HP1-beta Chromodomain Interactions with Methylated Histone Tails; AID 540317, 2011; Chromobox protein homolog 1 (Homo sapiens), P83916; AlphaScreen HP1-beta / biotin-H3K9me3 peptide binding; Potency, µM (titrated, usually from 114 µM), inactives show at the top dose activity change, negative = inhibition, most hits filed as inhibitors; actives 0.56% (n = 390,000); further: nearly all actives have a fitted effect of over 70% in size
#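 HP1-beta protein (50 nM final) preincubated 30 min at room temperature with biotinylated H3(1-18)K9me3 peptide (50 nM) in PBS pH 7.4, 0.01% Tween-20, then compound added for 30 min. AlphaScreen streptavidin donor/nickel chelate acceptor beads (10 ug/mL final), 30 min dark, luminescence read.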
# * hit, by the source's call; ? = inconclusive; nt = no result given; ! = not active in a repeat; [ ] = dose if it differs, or a comment. The call rests on the fitted dose curve; in most records, active means well fitted curve in the direction sought with a large enough effect; inconclusive means small, poorly fitted or top-dose-only effect, or another doubt; inactive means no such curve, though single readings can be large; an effect the other way counts as inactive or inconclusive. Potency means the concentration at half of the fitted maximal effect.
SMILES,JMJD2A Tudor,G9a block,BAZ2B inh,Sfp inh,PLK1 PBD inh,HP1b binding inh
COc1ccc(CNC(=O)c2ccc(N3CCC4(CC3)CC(c3ccc(Cl)cc3)=NO4)c(NC(=O)Cc3ccc(F)cc3)c2)cc1,-17.9%,nt,nt,nt,3.7%,36.2%
CCOc1ccccc1NC(=O)NCCC1=CCCCC1,-9.0%,30.1%,-10.0%,6.9%,-14.5%,26.5%
COc1ccc(C2NN=C(c3c[nH]c4ccccc34)C2O)cc1 (stereo unspecified),?,22.4µM*,?,56.2µM*,-25.2%,0.0%
CCOc1ccc(OCCCC(=O)N2CCN(S(=O)(=O)c3ccc(Cl)cc3)CC2)cc1,17.8µM*,2.82µM*,44.7µM*,nt,0.2%,?
Cc1ccc(-n2nc(-c3ccco3)cc2C(=O)O)cc1,-2.2%[11.4 µM],?,79.4µM*,22.4µM*,?,5.3%
CCOC(=O)C1CCN(C(c2ccc(SC)cc2)c2c(O)cc(C)n(Cc3ccco3)c2=O)CC1 (stereo unspecified),56.2µM*,?,-19.0%,nt,nt,1.7%[57 µM]
CCOc1ccccc1N1CCN(C(=O)c2cn(CC3CCCCC3)nn2)CC1,-15.2%,0.9%,-33.6%,0.3%,6.3%,22.2%
COCC1CCCCN1C(=O)c1ccc(OC2CCN(Cc3ccccn3)CC2)cc1 (stereo unspecified),25.1µM*,2.6%,-38.5%,4.1%,-1.7%,17.7%
c1ccc(CNc2ccnc(-c3cccnc3)n2)cc1,nt,1.1%[0.501 µM],nt,-22.4%,nt,nt
C=CCOc1ccc(CNc2nccs2)cc1OCC,-11.8%,14.8%[59 µM],0.0%,-8.2%,-2.5%,13.1%
O=C(NC1c2ccccc2-c2ccccc21)c1ccccc1,-17.5%,22.8%[59 µM],-1.6%,-1.2%,26.7µM*,-2.1%
CC(C)NC(=O)c1cc(-c2ccco2)nn1-c1ccc(Cl)cc1,35.5µM*,3.55µM*,50.1µM*,10µM*,-27.7%,?
CCOC(=O)c1ccc(N2C(=O)c3n[nH]c(-c4ccco4)c3C2c2ccc(O)c(OC)c2)cc1 (stereo unspecified),?,22.4µM*,nt,nt,nt,?
Cc1ccc(-n2[nH]c(=O)c(-c3ccccn3)c2C)cc1,-30.8%,-1.2%,44.7µM*,1.2%,-10.0%,6.2%
C=CCSc1nc(-c2ccccc2)c2cc(Cl)ccc2n1,200.7%,41.5%[59 µM],195.2%,-9.8%,-3.4%,301.5%
COc1ccccc1CNC(=O)CN1C(=O)NC2(CCCc3sccc32)C1=O (stereo unspecified),-11.3%,10.1%[12.7 µM],3.3%,nt,-0.9%,39.4%
Cc1ccccc1NC(=O)CSc1nc2ccccc2c(=O)n1CC1CCCO1 (stereo unspecified),-14.7%,8.1%,-7.0%,9.8%,-14.7%,-22.7%
Cc1cc(C)cc(NC(=O)C2CCCN(C(=O)c3cnn(-c4ccccc4)c3-n3cccc3)C2)c1 (stereo unspecified),-22.5%,-2.0%[59 µM],-22.4%,nt,nt,17.3%
COc1cccc(OCCn2c(-c3ccc(Cl)cc3)nc3ccccc3c2=O)c1,12.1%,-26.5%[59 µM],20.6%,nt,nt,51.6%
COc1ccc(OC)c2sc(N3CCN(C(=O)c4ccc5ncsc5c4)CC3)nc12,?,39.8µM*,?,nt,-7.3%,?
Cc1cc2nc(-c3ccc(OCc4ccccc4C)cc3)cc(C(F)(F)F)n2n1,64.2%,54.4%[59 µM],17.2%,nt,nt,86.4%
Cc1ccc2occ(CC(=O)N(Cc3ccccc3Cl)C3CCS(=O)(=O)C3)c2c1 (stereo unspecified),-15.3%,-5.0%[59 µM],?,nt,nt,46.9%
